The supplement of paper PMC3545927
The list shows a part of the results. The true hit rate is not given.

Molecular target: furin, P09958
Assay: furin cleavage Z-score vs untreated control; higher = more cleavage, active = 3.5 or more, inactive = 1 or less, 8 variable residues between constant flanks
Method in brief: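 To give the cleavage Z-score, log read counts were set against furin-free reactions, lowess-adjusted and scaled by median absolute deviation. These counts came from PCR adapter-tagged, sequenced DNA released when purified furin cut 8-mer peptides fused to a cDNA oligonucleotide and held on magnetic beads by their N-terminus. Digests were 0.01 ml, 1:10 enzyme:substrate, in 50 mM HEPES pH 7.5 with CaCl2 and NaCl, for 7.5, 15 or 30 min.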

Chain of furin, P09958 (P09958 whole entry): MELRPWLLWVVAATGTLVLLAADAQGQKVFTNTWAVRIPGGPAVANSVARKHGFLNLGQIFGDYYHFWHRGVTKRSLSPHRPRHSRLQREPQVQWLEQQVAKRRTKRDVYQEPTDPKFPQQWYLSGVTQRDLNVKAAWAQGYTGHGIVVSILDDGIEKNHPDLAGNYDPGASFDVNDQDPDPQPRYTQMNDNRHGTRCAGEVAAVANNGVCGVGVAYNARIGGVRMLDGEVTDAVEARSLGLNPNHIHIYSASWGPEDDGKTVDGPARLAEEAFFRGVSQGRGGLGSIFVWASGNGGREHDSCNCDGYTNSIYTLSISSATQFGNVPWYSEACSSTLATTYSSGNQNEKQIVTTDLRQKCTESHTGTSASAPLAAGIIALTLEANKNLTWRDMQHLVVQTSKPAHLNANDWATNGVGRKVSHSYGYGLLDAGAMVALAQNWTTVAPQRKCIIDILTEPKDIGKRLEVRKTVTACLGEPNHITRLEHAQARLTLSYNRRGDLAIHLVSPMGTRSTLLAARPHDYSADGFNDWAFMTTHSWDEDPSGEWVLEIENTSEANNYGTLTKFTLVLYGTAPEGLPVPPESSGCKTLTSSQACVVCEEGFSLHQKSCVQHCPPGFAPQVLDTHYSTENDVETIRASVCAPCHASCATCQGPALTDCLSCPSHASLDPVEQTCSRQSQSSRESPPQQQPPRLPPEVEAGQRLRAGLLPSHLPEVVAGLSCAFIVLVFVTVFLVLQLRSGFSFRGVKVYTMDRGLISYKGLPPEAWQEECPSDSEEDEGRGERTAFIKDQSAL

Sequence	furin cleavage Z-score (7.5 min)	furin cleavage Z-score (15 min)	furin cleavage Z-score (30 min)
CANRLIAFASAGNASASA [HC1119]	0.982 (inactive)	0.0869 (inactive)	0.661 (inactive)
CAPYYKRYISAGNASASA [HC577]	-0.596 (inactive)	1.03	0.43 (inactive)
CAEVPCHRCSAGNASASA [HC2400]	-0.164 (inactive)	1.15	0.38 (inactive)
CANLSRNRRLAGNASASA [FS-697]	2.54	6.24 (active)	6.91 (active)
CAARHRPRRLAGNASASA [FS-1307]	8.25 (active)	10.2 (active)	9.03 (active)
CAGDIRVRRLAGNASASA [FS-423]	3.94 (active)	5.14 (active)	6.57 (active)
CAEGHRPRRPAGNASASA [FS-412]	-0.592 (inactive)	-1.65 (inactive)	-2.58 (inactive)
CAKRAAVRRLAGNASASA [FS-1134]	-0.242 (inactive)	-0.206 (inactive)	1.42
CAACIRKRRLAGNASASA [FS-1582]	8.2 (active)	8.28 (active)	8.96 (active)
CAAEAAGRRLAGNASASA [HC1252]	-0.023 (inactive)	-0.0869 (inactive)	-1.21 (inactive)
CAAWYLKGKWAGNASASA [HC548]	-0.848 (inactive)	-0.178 (inactive)	-0.813 (inactive)
CAHSAKSKFGAGNASASA [HC1418]	-0.464 (inactive)	-0.415 (inactive)	-0.702 (inactive)
CAVVCCSMSKAGNASASA [HC2094]	-0.242 (inactive)	-0.54 (inactive)	-1.3 (inactive)
CAHGAGTRTIAGNASASA [HC702]	1.09	1.35	-2.29 (inactive)
CAALSRPRRLAGNASASA [FS-749]	2.43	5.44 (active)	2.14
CAEVPCHRPVAGNASASA [HC2410]	0.723 (inactive)	-0.406 (inactive)	-0.356 (inactive)
CAVDSRPRRSAGNASASA [FS-887]	9.24 (active)	9.17 (active)	9.61 (active)
CASSGRPRRSAGNASASA [FS-507]	10.4 (active)	9.27 (active)	7.66 (active)
CARSSRPRRSAGNASASA [FS-1163]	10.4 (active)	11 (active)	6.76 (active)
CAKPQRPRRPAGNASASA [FS-1133]	-0.333 (inactive)	0.223 (inactive)	1.52
CASSGCPERLAGNASASA [HC385]	-0.122 (inactive)	-0.598 (inactive)	0.353 (inactive)
CARSSRSGSSAGNASASA [FS-3096]	-0.25 (inactive)	-0.36 (inactive)	-1.33 (inactive)
CARESRPRRQAGNASASA [FS-1395]	8.96 (active)	9.39 (active)	6.91 (active)
CASSGRSFRSAGNASASA [FS-146]	0.572 (inactive)	0.748 (inactive)	1.78
